In PMC7862700, “An all-to-all approach to the identification of sequence-specific readers for epigenetic DNA modifications on cytosine”:

How the values were obtained:
Assay in all cases: DAPPL (digital affinity profiling via proximity ligation, sequencing); 10 mM Tris-HCl pH 7.5, 50 mM NaCl, 1 mM DTT, 4% glycerol, room temperature, 30 min; GST-TFs on glutathione beads, 16-mer random dsDNA library, 0.1% formaldehyde crosslink after washing; high values mean tight binding
Conditions in all cases: protein: recombinant; tags: N-terminal GST; dsDNA, one strand shown
[1] = target: T1, ELK1 (Homo sapiens, UniProt P19419 1-428)
T1 sequence: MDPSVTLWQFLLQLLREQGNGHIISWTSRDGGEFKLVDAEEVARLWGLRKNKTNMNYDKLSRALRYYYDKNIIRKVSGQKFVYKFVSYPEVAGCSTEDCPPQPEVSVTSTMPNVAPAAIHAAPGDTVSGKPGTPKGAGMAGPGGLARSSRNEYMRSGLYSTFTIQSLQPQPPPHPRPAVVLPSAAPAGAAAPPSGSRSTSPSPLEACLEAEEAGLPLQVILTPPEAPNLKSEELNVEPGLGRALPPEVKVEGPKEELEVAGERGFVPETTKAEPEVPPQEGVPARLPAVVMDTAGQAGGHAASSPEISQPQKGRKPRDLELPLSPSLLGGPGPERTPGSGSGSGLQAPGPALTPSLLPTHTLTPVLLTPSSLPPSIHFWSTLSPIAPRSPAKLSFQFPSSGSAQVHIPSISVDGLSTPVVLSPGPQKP
Summary of the method: (§1)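 A tag-only sample was pooled with DNA-barcoded human transcription factors that had been expressed in yeast as GST fusions and captured on glutathione beads. The pools were incubated for 30 min at room temperature with 200 nmole of a random double-stranded 16-mer DNA library in Tris/NaCl/DTT/glycerol buffer, then washed, crosslinked with 0.1% formaldehyde, proximity-ligated (BsaI/T4 ligase, 1 h, 37 °C), PCR-amplified and sequenced on an Illumina NextSeq500. Binding signal is each hexamer's read frequency for a factor divided by its frequency for the tag-only sample.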

[2] = target: ELF1 (Homo sapiens, UniProt P32519 1-619)
Summary of the method: as §1

[3] = target: T2, EHF (Homo sapiens, UniProt Q9NZC4 1-300)
T2 sequence: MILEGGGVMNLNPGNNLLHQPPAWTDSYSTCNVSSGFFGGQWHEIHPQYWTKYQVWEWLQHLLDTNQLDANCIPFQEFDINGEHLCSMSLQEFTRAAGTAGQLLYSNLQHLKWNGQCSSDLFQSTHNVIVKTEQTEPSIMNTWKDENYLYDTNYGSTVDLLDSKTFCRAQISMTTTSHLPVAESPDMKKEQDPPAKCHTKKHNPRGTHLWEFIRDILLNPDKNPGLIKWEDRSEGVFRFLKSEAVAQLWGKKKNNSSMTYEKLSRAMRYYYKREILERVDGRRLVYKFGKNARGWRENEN
Summary of the method: as §1

[4] = target: T3, FEV (Homo sapiens, UniProt Q99581 1-238)
T3 sequence: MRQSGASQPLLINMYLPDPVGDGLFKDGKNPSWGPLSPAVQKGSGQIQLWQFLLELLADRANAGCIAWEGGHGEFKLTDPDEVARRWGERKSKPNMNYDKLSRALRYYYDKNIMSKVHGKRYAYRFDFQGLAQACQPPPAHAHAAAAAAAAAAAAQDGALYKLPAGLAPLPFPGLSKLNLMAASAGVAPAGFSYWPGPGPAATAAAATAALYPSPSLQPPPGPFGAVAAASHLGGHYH
Summary of the method: as §1

[5] = target: ETV5 (Homo sapiens, UniProt P41161 1-510)
Summary of the method: as §1

[6] = target: T4, ELK4 (Homo sapiens, UniProt P28324-2 1-405)
T4 sequence: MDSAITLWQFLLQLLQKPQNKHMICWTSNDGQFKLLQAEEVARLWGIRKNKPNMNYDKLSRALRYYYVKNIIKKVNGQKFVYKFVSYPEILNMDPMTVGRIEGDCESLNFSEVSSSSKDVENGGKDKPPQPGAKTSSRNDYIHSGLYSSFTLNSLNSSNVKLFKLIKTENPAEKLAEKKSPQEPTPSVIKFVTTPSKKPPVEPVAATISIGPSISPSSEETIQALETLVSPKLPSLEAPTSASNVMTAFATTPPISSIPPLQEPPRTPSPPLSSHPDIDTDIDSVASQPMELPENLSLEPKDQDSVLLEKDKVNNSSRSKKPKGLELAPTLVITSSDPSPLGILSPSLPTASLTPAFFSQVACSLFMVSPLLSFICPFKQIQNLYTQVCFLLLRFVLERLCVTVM
Summary of the method: as §1

[7] = target: T5, ETV2 (Homo sapiens, UniProt O00321 1-342)
T5 sequence: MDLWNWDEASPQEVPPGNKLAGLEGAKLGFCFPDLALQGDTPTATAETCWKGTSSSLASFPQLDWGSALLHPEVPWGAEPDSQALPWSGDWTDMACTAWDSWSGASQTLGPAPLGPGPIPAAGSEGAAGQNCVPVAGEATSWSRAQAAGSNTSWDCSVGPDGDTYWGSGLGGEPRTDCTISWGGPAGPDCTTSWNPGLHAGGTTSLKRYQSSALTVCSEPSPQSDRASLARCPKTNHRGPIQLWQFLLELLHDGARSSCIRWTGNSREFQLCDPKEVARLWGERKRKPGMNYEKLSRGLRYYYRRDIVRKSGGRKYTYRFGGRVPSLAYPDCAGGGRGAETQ
Summary of the method: as §1

[8] = target: T6, ERF (Homo sapiens, UniProt P50548 1-548)
T6 sequence: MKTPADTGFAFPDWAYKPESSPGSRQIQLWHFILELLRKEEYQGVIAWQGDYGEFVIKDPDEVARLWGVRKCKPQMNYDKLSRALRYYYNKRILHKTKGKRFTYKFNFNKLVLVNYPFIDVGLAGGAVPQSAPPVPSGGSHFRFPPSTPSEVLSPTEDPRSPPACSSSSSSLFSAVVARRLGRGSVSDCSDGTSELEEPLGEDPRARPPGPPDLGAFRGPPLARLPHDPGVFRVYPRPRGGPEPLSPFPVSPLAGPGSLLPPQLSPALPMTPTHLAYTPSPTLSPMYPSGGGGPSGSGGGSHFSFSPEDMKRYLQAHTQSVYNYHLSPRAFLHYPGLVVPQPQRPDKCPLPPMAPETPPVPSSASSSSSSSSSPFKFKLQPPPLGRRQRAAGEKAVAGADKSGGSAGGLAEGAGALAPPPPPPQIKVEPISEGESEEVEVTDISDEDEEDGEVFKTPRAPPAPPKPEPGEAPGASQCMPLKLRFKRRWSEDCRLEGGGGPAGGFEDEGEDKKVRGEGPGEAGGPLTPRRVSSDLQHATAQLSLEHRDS
Summary of the method: as §1

[9] = target: T7, ETV7 (Homo sapiens, UniProt Q9Y603 1-341)
T7 sequence: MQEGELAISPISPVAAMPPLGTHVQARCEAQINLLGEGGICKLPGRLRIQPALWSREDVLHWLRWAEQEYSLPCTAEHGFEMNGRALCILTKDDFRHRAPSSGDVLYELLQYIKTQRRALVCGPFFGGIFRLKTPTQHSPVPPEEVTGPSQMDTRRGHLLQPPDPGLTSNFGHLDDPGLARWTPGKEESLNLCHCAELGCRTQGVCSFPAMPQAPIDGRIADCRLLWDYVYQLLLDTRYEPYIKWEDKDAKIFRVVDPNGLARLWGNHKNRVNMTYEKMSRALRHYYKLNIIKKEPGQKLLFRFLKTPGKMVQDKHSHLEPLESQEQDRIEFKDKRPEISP
Summary of the method: as §1

[10] = target: T8, ETV3 (Homo sapiens, UniProt P41162-2 1-143)
T8 sequence: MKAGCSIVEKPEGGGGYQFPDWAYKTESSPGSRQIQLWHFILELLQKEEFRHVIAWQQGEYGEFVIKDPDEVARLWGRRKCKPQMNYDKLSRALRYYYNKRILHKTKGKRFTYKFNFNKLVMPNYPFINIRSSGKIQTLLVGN
Summary of the method: as §1

[11] = target: T9, GABPA (Homo sapiens, UniProt Q06546 1-454)
T9 sequence: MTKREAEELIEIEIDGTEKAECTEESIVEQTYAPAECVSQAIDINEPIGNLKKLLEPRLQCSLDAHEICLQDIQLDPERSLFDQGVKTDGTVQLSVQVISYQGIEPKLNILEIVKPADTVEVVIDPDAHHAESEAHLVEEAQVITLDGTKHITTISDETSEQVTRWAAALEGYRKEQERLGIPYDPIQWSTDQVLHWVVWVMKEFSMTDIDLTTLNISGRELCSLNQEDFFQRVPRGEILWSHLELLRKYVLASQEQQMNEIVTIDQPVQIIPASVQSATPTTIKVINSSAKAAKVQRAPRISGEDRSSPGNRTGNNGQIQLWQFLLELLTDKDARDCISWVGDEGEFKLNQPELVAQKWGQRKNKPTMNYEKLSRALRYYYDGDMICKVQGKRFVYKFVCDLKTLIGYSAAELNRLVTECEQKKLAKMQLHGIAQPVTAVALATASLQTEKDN
Summary of the method: as §1

[12] = target: SPIB (Homo sapiens, UniProt Q01892 1-262)
Summary of the method: as §1

[13] = target: ELF4 (Homo sapiens, UniProt Q99607 1-663)
Summary of the method: as §1

[14] = target: T10, ELF3 (Homo sapiens, UniProt P78545 1-371)
T10 sequence: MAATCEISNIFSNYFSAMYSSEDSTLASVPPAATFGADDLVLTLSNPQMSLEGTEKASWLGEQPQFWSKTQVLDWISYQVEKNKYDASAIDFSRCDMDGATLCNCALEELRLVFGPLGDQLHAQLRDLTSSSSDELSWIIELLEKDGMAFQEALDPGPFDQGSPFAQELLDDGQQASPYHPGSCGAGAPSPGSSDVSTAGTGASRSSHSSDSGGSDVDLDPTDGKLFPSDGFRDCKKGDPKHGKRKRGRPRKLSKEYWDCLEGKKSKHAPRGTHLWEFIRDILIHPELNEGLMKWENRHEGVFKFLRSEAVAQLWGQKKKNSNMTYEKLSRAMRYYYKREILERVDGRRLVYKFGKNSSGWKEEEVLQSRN
Summary of the method: as §1

[15] = target: ETV1 (Homo sapiens, UniProt P50549 1-477)
Summary of the method: as §1

[16] = target: T11, SPDEF (Homo sapiens, UniProt O95238 1-335)
T11 sequence: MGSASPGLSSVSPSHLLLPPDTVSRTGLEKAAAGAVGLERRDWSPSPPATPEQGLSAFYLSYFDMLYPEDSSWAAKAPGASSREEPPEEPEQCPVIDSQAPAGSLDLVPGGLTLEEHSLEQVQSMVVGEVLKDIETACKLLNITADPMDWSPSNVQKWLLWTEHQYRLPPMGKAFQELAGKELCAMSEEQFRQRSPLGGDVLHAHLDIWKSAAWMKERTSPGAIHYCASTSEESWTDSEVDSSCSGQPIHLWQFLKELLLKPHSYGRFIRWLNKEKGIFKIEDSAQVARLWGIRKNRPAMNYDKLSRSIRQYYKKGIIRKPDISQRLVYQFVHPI
Summary of the method: as §1

[17] = target: ETV6 (Homo sapiens, UniProt P41212 1-452)
Summary of the method: as §1

Sequence of ETV5 (P41161 whole entry): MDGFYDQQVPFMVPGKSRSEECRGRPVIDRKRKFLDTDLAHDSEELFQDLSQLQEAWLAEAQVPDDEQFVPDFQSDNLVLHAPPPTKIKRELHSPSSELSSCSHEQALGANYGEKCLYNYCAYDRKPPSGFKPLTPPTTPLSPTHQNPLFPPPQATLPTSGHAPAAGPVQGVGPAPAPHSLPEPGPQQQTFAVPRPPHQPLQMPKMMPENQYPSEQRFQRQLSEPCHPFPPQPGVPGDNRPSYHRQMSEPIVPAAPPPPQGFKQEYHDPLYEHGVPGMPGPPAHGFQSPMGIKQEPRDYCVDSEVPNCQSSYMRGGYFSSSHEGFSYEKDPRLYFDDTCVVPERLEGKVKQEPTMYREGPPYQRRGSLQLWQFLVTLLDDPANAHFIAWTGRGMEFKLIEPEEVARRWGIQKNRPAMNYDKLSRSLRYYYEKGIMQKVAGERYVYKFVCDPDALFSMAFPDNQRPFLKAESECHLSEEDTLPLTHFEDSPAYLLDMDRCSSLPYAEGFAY
Sequence of ELF1 (P32519 whole entry): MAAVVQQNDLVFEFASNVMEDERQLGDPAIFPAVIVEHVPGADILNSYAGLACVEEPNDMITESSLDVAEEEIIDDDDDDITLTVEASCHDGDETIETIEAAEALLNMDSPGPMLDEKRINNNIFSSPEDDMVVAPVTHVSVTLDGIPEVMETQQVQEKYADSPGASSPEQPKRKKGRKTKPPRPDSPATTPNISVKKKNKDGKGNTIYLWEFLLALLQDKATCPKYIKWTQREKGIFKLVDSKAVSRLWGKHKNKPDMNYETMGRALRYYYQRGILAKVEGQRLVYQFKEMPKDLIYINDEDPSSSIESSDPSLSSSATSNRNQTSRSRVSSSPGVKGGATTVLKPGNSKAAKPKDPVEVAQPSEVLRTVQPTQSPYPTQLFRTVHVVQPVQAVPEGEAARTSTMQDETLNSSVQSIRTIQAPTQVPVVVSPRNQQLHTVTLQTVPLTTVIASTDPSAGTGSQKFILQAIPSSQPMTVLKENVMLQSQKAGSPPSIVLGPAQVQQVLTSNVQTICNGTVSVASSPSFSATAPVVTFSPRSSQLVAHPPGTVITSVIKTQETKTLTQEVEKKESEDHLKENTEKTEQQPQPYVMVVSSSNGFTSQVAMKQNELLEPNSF
Sequence of SPIB (Q01892 whole entry): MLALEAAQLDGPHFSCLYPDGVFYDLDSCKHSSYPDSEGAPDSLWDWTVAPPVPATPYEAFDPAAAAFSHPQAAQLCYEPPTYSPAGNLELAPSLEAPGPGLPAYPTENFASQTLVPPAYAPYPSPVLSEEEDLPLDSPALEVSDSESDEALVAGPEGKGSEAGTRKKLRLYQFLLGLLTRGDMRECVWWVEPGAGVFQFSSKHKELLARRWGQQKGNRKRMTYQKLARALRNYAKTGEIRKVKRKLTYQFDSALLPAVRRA
Sequence of ETV1 (P50549 whole entry): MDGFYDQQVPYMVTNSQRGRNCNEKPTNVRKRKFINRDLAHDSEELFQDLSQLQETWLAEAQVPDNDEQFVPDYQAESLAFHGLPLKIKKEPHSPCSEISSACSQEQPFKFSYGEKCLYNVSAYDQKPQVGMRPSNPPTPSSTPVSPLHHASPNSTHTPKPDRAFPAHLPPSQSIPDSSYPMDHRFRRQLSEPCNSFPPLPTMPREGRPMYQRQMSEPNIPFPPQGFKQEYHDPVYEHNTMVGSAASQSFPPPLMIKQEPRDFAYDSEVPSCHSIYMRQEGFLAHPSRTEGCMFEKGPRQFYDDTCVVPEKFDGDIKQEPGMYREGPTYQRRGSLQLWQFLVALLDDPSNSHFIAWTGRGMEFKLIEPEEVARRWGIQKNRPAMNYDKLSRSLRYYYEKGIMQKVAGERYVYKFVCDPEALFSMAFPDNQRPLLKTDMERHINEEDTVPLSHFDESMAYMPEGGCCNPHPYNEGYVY
Sequence of ELF4 (Q99607 whole entry): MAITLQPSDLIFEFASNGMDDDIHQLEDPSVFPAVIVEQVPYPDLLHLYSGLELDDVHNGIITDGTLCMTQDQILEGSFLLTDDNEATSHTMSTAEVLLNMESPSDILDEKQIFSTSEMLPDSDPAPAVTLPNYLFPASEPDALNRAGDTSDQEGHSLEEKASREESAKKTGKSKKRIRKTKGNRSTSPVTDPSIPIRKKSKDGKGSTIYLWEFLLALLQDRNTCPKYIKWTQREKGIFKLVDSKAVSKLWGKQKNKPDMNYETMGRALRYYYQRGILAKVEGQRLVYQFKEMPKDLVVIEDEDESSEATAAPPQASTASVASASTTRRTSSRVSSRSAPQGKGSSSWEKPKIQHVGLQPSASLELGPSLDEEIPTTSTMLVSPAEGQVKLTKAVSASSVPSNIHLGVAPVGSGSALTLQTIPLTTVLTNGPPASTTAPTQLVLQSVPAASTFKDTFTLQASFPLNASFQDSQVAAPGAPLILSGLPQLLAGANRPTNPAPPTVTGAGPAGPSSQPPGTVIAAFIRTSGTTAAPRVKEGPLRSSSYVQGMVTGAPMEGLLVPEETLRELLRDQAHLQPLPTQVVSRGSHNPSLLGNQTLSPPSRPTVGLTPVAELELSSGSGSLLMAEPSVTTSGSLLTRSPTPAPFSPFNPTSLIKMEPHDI
Sequence of ETV6 (P41212 whole entry): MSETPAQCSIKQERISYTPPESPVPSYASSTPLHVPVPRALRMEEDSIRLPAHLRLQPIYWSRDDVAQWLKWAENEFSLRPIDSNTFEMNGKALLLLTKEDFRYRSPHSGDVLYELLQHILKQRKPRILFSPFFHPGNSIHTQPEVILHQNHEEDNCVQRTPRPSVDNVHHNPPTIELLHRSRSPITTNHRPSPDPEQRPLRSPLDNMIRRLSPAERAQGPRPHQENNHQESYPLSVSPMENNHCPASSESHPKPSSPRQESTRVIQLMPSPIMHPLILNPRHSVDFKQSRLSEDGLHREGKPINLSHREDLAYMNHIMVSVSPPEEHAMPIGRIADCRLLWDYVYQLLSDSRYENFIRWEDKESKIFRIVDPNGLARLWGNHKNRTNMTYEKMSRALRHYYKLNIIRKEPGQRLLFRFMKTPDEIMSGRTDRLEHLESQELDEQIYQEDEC

Sequence | binding signal [1] | binding signal [2] | binding signal [3] | binding signal [4] | binding signal [5] | binding signal [6] | binding signal [7] | binding signal [8] | binding signal [9] | binding signal [10] | binding signal [11] | binding signal [12] | binding signal [13] | binding signal [14] | binding signal [15] | binding signal [16] | binding signal [17]
GCTAAC | 1.1 fold enrichment (6-mer frequency, TF over GST control) | 1.04 fold enrichment (6-mer frequency, TF over GST control) | 1.03 fold enrichment (6-mer frequency, TF over GST control) | 1.03 fold enrichment (6-mer frequency, TF over GST control) | 1.06 fold enrichment (6-mer frequency, TF over GST control) | 1.05 fold enrichment (6-mer frequency, TF over GST control) | 1.07 fold enrichment (6-mer frequency, TF over GST control) | 1.03 fold enrichment (6-mer frequency, TF over GST control) | 1.09 fold enrichment (6-mer frequency, TF over GST control) | 1 fold enrichment (6-mer frequency, TF over GST control) |  |  |  |  |  |  | 
ACGCGG |  | 1.03 fold enrichment (6-mer frequency, TF over GST control) | 1.04 fold enrichment (6-mer frequency, TF over GST control) |  | 1.02 fold enrichment (6-mer frequency, TF over GST control) | 1.03 fold enrichment (6-mer frequency, TF over GST control) | 1.18 fold enrichment (6-mer frequency, TF over GST control) |  |  | 1.02 fold enrichment (6-mer frequency, TF over GST control) | 1.01 fold enrichment (6-mer frequency, TF over GST control) | 1.04 fold enrichment (6-mer frequency, TF over GST control) | 1 fold enrichment (6-mer frequency, TF over GST control) | 1.07 fold enrichment (6-mer frequency, TF over GST control) | 1.02 fold enrichment (6-mer frequency, TF over GST control) | 1.08 fold enrichment (6-mer frequency, TF over GST control) | 1.07 fold enrichment (6-mer frequency, TF over GST control)
